Entries with a potency or affinity are not part of this list. The source made the active and inactive calls. No rule for the calls is given here.
biological target: Kelch-like ECH-associated protein 1 (Homo sapiens) + Nuclear factor erythroid 2-related factor 2 (Homo sapiens) (UniProt Q14145+Q16236); experiment: disruptors of Keap1 binding to Nrf2 peptide – biochemical, fluorescence polarization, cherry-picked samples, dose response (AID 588683); conditions: plate reader; series mostly up to 26 µM;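 also: Kelch domain of Keap1 binding a fluorescein-labelled 9mer Nrf2 peptide; more negative means stronger inhibition of peptide binding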
Sequence (Q14145 whole entry, looked up, the tested form may be a part): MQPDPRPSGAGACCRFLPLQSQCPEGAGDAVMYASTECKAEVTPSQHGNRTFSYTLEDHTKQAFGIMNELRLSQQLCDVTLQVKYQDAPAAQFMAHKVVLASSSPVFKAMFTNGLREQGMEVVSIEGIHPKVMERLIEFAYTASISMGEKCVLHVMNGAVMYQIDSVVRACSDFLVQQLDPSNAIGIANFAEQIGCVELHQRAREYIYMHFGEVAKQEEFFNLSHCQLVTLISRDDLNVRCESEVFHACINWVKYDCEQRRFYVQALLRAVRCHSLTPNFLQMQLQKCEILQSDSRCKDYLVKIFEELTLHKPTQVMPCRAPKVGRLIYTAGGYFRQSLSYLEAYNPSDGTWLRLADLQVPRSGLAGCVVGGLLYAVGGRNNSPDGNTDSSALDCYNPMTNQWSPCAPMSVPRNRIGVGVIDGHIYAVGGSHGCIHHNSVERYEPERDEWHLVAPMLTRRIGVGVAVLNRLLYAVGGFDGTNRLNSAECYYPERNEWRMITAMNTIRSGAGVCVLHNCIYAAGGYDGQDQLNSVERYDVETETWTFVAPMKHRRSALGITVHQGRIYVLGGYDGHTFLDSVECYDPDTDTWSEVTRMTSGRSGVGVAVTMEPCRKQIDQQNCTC
Sequence (Q16236 whole entry, looked up, the tested form may be a part): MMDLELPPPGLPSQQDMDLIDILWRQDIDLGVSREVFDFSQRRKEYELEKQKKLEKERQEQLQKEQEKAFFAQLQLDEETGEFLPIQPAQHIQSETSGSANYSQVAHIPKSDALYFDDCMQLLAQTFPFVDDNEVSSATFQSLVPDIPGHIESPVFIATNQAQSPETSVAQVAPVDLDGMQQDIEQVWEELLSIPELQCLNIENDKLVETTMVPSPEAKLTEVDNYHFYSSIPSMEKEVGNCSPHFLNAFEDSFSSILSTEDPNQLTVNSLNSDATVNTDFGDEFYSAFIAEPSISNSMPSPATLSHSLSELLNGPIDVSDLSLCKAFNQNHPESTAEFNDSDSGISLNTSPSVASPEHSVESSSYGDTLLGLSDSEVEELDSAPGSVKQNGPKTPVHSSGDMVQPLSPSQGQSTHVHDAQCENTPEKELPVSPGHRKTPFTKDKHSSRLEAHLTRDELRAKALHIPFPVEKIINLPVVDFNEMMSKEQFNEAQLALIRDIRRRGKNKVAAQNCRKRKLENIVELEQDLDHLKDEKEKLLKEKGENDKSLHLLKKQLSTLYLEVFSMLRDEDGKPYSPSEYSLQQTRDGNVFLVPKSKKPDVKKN

outcome, inactive:
N=c1c(C(=O)NC2CCCC2)cc2c(=O)n3ccccc3nc2n1C1CCCCC1, CCCc1nc2oc3cc(OC)ccc3c(=O)c2c(=O)n1Cc1ccco1, CN1/C(=C\C=C(/C#N)C(=O)Nc2ccc(Cl)cc2)C(C)(C)c2ccccc21, COCCCN1C(=O)c2ccc(C(=O)Nc3ccc(C)cc3C)cc2C1=O, COc1ccc(C2OC34CCCCC3C(C#N)(C#N)C2(C#N)C(=N)O4)cc1 (configuration not stated), CCCCN(C(=O)CC1CCCCC1)c1c(N)n(CC(C)C)c(=O)[nH]c1=O, O=C(CCCCl)NC(=S)Nc1ccc(N2CCOCC2)cc1, Cc1nc(NS(=O)(=O)c2ccccc2)sc1NC(=O)OCCN(C)C, O=C(/C=C/c1ccccc1Cl)NCCCn1ccnc1, C=CCOc1ccc(C=NNc2ccc(S(=O)(=O)Nc3ccccc3C(=O)O)cc2[N+](=O)[O-])cc1OC, Nc1cccc2cc(S(=O)(=O)O)ccc12, Cc1ccc(-n2nnnc2SCC(=O)c2c(N)n(C3CC3)c(=O)[nH]c2=O)cc1, CCOC(=O)c1c(C)[nH]c(C(=O)COC(=O)c2cccnc2Cl)c1C, CCCN1CNC(=S)N(c2cc(C)ccc2C)C1, CCN1CCN(S(=O)(=O)c2ccc(Cl)c(C(=O)NC3CCC(C)CC3)c2)CC1 (configuration not stated), C=CCn1cccc(C(=O)Nc2ccc(OC)c(Cl)c2)c1=O, Cc1ccc(S(=O)(=O)N2CCCCC2)cc1NC(=O)c1ccccc1Cl, O=C(Nn1cnnc1)c1ccc(Cl)c(Cl)c1, CCCCCSc1nnc2c(n1)OC(C)N(C(C)=O)c1ccccc1-2 (configuration not stated), CC(C)Cn1c(N)c(C(=O)CSc2nnc(-c3ccco3)n2C)c(=O)n(C)c1=O, Cc1ccc(C)c(N2CCN(C(=O)c3cc4ccccn4n3)CC2)c1, O=c1[nH]c(/C=C/c2cccc3ccccc23)nc2ccccc12, Cc1ccc(NC(=O)CN2C(=O)NC3(CCCCCC3)C2=O)cc1Cl, COc1ccc(N(Cc2ccccc2)S(=O)(=O)c2cccc(C(=O)Nc3ncccc3C)c2)cc1, CCCN(CCC)C(=O)C1c2ccccc2Oc2ccccc21, CC(OC(=O)c1ccc([N+](=O)[O-])o1)C(=O)NC1CCCCC1C (configuration not stated), O=[N+]([O-])c1ccc(S(=O)(=O)c2ccccc2)nc1, CCCCC1OC23CCCCC2C(C#N)(C#N)C1(C#N)C(=N)O3 (configuration not stated), Oc1cc(NCCN2CCOCC2)cc2cccnc12, Cc1cc(=O)c2c([nH]1)c(C)cc1[nH]c(C)c(C)c12, C=CCOc1ccc(C2OC34CCCCC3C(C#N)(C#N)C2(C#N)C(=N)O4)cc1 (configuration not stated), CCSc1ncc(Cl)c(C(=O)Nc2ccccc2OC)n1, CCC1OC23CCCCC2C(C#N)(C(=N)O3)C1(C#N)C#N (configuration not stated), COc1cc(/C=C/C(=O)OCC(=O)c2ccc3c(c2)NC(=O)CO3)ccc1OC(F)F, Cc1nn(-c2ccccc2Cl)c(Cl)c1/C=N/Nc1nc2ccccc2s1, COc1cc(Cl)c(C)cc1NCC(=O)Nc1cccc(S(=O)(=O)N2CCCC2)c1, O=C(CCCN1C(=O)/C(=C\c2ccco2)SC1=S)Nc1ccc(O)cc1C(=O)O

From PubChem BioAssay AID588683 (Broad Institute, 2011)
